The whole screen tested about 2,100 compounds, of which about 590 (28%) were called active. Inconclusive results (about 42%) are left out. Some of the results follow. A number with no mark means an inactive call. Calls come from the whole dose curve; as a rule, active = well fitted inhibition curve with a large enough effect; inconclusive = small, poorly fitted or top-dose-only effect; inactive = flat fitted curve, though single readings scatter.
What follows are compounds tested against DNA dC->dU-editing enzyme APOBEC-3F (Homo sapiens) (UniProt Q8IUX4) (assay: qHTS for inhibitors of Vif-A3F interactions: Cherry picks). Details: HeLa A3F-eYFP + Vif (tagged APOBEC3F with the HIV-1 protein that degrades it), eYFP fluorescence, 24 h.
DNA dC->dU-editing enzyme APOBEC-3F (Homo sapiens), sequence (Q8IUX4 whole entry, looked up): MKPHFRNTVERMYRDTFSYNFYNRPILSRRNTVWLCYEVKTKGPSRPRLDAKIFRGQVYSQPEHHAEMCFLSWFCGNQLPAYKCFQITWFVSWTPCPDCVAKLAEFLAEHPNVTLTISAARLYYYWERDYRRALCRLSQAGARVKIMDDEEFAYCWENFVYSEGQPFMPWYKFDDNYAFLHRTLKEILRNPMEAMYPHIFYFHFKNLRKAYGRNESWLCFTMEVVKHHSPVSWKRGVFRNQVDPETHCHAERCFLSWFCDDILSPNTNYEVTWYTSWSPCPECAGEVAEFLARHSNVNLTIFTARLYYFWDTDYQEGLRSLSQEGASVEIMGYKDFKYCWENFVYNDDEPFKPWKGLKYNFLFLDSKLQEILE
How it was run: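 Read-out: yellow fluorescence (ex 488 nm, em 500-530 nm) by laser-scanning cytometer after 24 h compound exposure, several concentrations, at 37 deg C. Cells: HeLa line stably co-expressing Vif and C-terminally eYFP-tagged A3F; MG132 served as positive control.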
For O=C(NNC1=Nc2cccc3cccc1c23)c1ccc(Br)cc1, the Potency was 16.4 µM (active). CCOC(=O)c1sc(NC(=S)NC(=O)c2ccco2)nc1C was tested, and the max response was 0.261%. For CN(C)C=Nc1c(Br)cc(Br)c2nonc12, the Potency was 14.6 µM (active). With Cc1cc(NC(=O)/C(C#N)=C\c2ccc(-c3ccc(SC(F)F)cc3)o2)n(-c2ccccc2)n1 the Potency was 9.2 µM (active). Cc1cc2nc3c(=O)n(C4CCCCC4)c(=O)[nH]c3nc2cc1N was tested, and the Potency was 16.4 µM (active). Compound CCC(=O)OCc1cnc(C)c2oc(=O)c(C(=O)Nc3ccccc3C(F)(F)F)cc12 has a max response of -0.08%. CCC[N+](C)(C)c1ccc(/C=C/c2ccncc2)cc1 was tested, and the Potency was 2.31 µM (active). Work on Cc1onc(-c2c(F)cccc2Cl)c1C(=O)O/N=C(\N)c1ccc([N+](=O)[O-])o1 yielded a max response of -3.32%. In the case of Nc1c(C(=O)O)sc2nc(-c3ccc(F)cc3)cc(-c3ccccc3)c12, the max response is reported as -11.4%. In the case of Fc1ccc(CNc2nc3ccc(Cl)cc3n3nnnc23)cc1, the max response is reported as -20.9%. For COc1cc(/C=C2/CC/C(=C/c3ccc(O)c(OC)c3)C2=O)ccc1O, the max response was -11.3%. With C=CCN1C(=O)c2cccc3c(N4CCCCC4)ccc(c23)C1=O the Potency was 16.4 µM (active). For CCOC(=O)c1ccc(NC(=S)NC(=O)C2CCCC2)cc1, the max response was -3.01%. Cc1ccc2nc(/C(C#N)=C/c3ccc(-c4cccc(Cl)c4)o3)[nH]c2c1 was tested, and the Potency was 4.61 µM (active). For Nc1c(C(=O)Nc2nc3ccccc3s2)sc2nc(-c3cccs3)ccc12, the Potency was 20.6 µM (active). For O=C(C[n+]1cccc2cc(Cl)ccc21)c1ccc(I)cc1, the Potency was 20.6 µM (active). Cc1ccc(SC2=C(Sc3ccc(C)cc3)C(=O)c3ccccc3C2=O)cc1 was tested, and the Potency was 20.6 µM (active). CCOC(=O)c1c(-c2ccc(OC)cc2)csc1/N=C/C1=C(O)CCCC1=O was tested, and the max response was -6.09%. For CCC(=O)Nc1ccccc1-c1nc2ccccc2n(C(C)C(=O)Nc2ccc(OC)cc2)c1=O (stereo unspecified), the Potency was 11.6 µM (active). For O=C(Nc1cc(Cl)ccc1-n1cncn1)c1ccc([N+](=O)[O-])s1, the Potency was 15.8 µM (active). For CCN(CC)c1ccc(/C=C/c2ccncc2)cc1, the Potency was 4.11 µM (active). In the case of Cc1ccc(Nc2nc(Cl)c(C=O)s2)cc1Cl, the Potency is reported as 23.1 µM (active). Compound CCOc1ncccc1C(=O)NCc1ccc(OC)cc1 has a max response of -24.5%. In the case of CCOC(=O)c1ccc(NC(=O)CSc2nc(-c3ccc(F)cc3)cc(C(F)(F)F)c2C#N)cc1, the Potency is reported as 18.4 µM (active). In the case of C/C(CCC(C)C)=N\NC(=S)NCc1ccccc1, the max response is reported as -4.2%. CC(=O)c1cccc(-c2ccnc3c2CC(C(=O)Nc2cccc(NS(C)(=O)=O)c2)O3)c1 (stereo unspecified) showed a max response of -25.6%. In the case of Nc1c(C(=O)Nc2ccc(S(=O)(=O)N3CCCC3)cc2)sc2nc3cc4c(cc3cc12)CCC4, the Potency is reported as 6.51 µM (active). COc1ccc2c(C)cc(SCC#N)nc2c1 was tested, and the Potency was 20.6 µM (active). O=C(O)c1ccc(N/N=C/C(Br)=C/c2ccccc2)cc1 gave a max response of -18.2%. Work on O=C(N/N=C/c1ccc([N+](=O)[O-])o1)c1cn2ccc3ccccc3c2n1 yielded a max response of -11.2%. With CCN1C(=S)SC(=O)C1=C1C=C(C)N(Cc2ccco2)C(C)=C1 the Potency was 17.7 µM (active). Work on Cc1ccccc1N1C(=O)c2cccc3c(N(C)CCO)ccc(c23)C1=O yielded a max response of -29.5%. Cn1c2ccccc2c2ccc3c(c21)C(=O)C=CC3=O gave a max response of 5.63%. Work on N#C/C(=C/c1ccc2c(c1)OCO2)C(=O)Nc1ccc(O)cc1 yielded a max response of -28.5%. For CCOc1ccc(NC(=O)Cn2c(=O)n(Cc3ccc(C(=O)NCc4ccc(C)cc4)cc3)c(=O)c3ccccc32)cc1, the Potency was 11.6 µM (active). Work on COc1cc(Cl)c(C)cc1NC(=O)CN1CCN(C(=O)C2CC2)CC1 yielded a max response of -14.7%. For S=c1[nH]nc(-c2cccnc2)n1/N=C/C(Cl)=C\c1ccccc1, the max response was -29.6%. With CCCOc1ccccc1C1CC(=O)Nc2cc3c(cc21)OCO3 (stereo unspecified) the max response was -14.8%. For Cn1cc(/C=C2\SC(=O)N(c3ccccc3)C2=O)c2ccccc21, the max response was -28.8%. Cc1ccc(C(=O)O)cc1Nc1nc2ccccc2n2nnnc12 was tested, and the max response was -4.15%. With CCN(CC)CCCNc1ccc2ncn3c4ccc(O)cc4c(=O)c1c23 the Potency was 8.2 µM (active). CCOC(=O)/C(=C/C1=CC(=C/N(C)C)/C(=O)O1)C(C)=O gave a max response of -9.79%. For Nc1c(C(=O)N/N=C/c2ccc(F)cc2)oc2nc(-c3ccccc3)cc(-c3ccco3)c12, the Potency was 7.9 µM (active). With COc1cccc(-c2ccc3c(N)c(C(=O)c4ccc(Cl)cc4)sc3n2)c1 the Potency was 18.4 µM (active). O=C1/C(=C\c2ccc(O)cc2)SC(=S)N1Cc1ccccc1 was tested, and the max response was -2.14%. C=CCN1C(=O)c2ccc(C(=O)N(CC(C)C)c3c(N)n(CCCC)c(=O)[nH]c3=O)cc2C1=O showed a max response of 4.71%. With COc1cccc(Nc2nc(Nc3ccc(Cl)c(C(=O)O)c3)nc(C)c2[N+](=O)[O-])c1 the max response was -16.3%. With Cc1ccc(-n2c(=O)c3ccc(C(=O)NCc4ccccc4Cl)cc3n(CC(=O)Nc3cccc(Cl)c3)c2=O)cc1 the max response was -26%. For O=C(N/N=C\C=C\c1ccc([N+](=O)[O-])o1)c1cccs1, the Potency was 12.5 µM (active). In the case of O=c1[nH]c2ccccc2n2c(=S)[nH]nc12, the max response is reported as -3.48%. Compound CC(C)c1ccc(NC(=O)Nc2cnccn2)cc1 has a max response of -23.5%. For CCOC(=O)Cn1c(=O)c(-c2cc(Br)ccc2N)nc2ccccc21, the Potency was 8.2 µM (active). With C[n+]1ccc(/C=C/c2c[nH]c3ccccc23)cc1 the Potency was 9.2 µM (active). CCc1ccc(N=Nc2ccc(O)c3[nH]cnc23)cc1 was tested, and the Potency was 13 µM (active). CN1/C(=C\C=C2/SC(=S)N(CC(=O)O)C2=O)C(C)(C)c2ccccc21 was tested, and the max response was -6.86%. With N#Cc1c(C(F)(F)F)cc(-c2ccco2)nc1SCc1ccccn1 the Potency was 10.3 µM (active). NC1=NC(=O)/C(=C/c2cc(Br)c(O)c(Br)c2)S1 showed a max response of -7.06%. With CCN(CC)c1nc(C)c(C(=S)Nc2cc([N+](=O)[O-])ccc2Cl)s1 the max response was -3.83%. Work on Cc1cc(C)cc(NC(=S)NC(=O)C2CC2)c1 yielded a max response of -4.35%. In the case of C[n+]1cc(C(=O)N2CCCCC2)ccc1/C=C/c1c[nH]c2ccccc12, the Potency is reported as 14 µM (active). Cc1ccc(N=Cc2c(O)n(-c3nccs3)c(=O)c3ccccc23)c(C)c1 showed a max response of -4.13%. With CC1(C(=O)Nc2ccc3c(c2)OCO3)Cc2c(-c3ccccc3)ccnc2O1 (stereo unspecified) the max response was -25.3%. Work on O=C1/C(=C/c2ccc(O)cc2)SC(=S)N1CC1CCCO1 (stereo unspecified) yielded a max response of 5.6%. In the case of CCCCN1C(=O)/C(=C2/Sc3ccccc3N2C)S/C1=N\c1ncn[nH]1, the Potency is reported as 18.4 µM (active). CC(C)n1c(O)c(N=Nc2ccc(Cl)nn2)c2ccccc21 was tested, and the Potency was 20.6 µM (active). Compound CCS(=O)(=O)N1CCc2cc(C(=O)N3CCN(c4cccc(C(F)(F)F)c4)CC3)ccc21 has a max response of -12.8%. ClCC1NCC(c2ccccc2Cl)c2c1[nH]c1ccccc21 (stereo unspecified) showed a max response of -5.81%. With CC[N+](C)(C)c1ccc(/C=C/c2ccncc2)cc1 the Potency was 4.11 µM (active). In the case of COc1ccc(NC(=O)c2sc3nc4c(cc3c2N)CN(Cc2ccccc2)CC4)c(OC)c1, the Potency is reported as 20.6 µM (active). With Cc1cc(NC(=O)/C(C#N)=C/c2ccc(-c3ccc(SC(F)F)cc3)o2)n(-c2ccccc2)n1 the Potency was 3.66 µM (active). With COc1ccc(OC)c(CNc2nc3ccc(C)cc3n3nnnc23)c1 the max response was -21.9%. In the case of COc1cc(-c2noc(C)c2/C=C/c2ccc(OC(C)=O)cc2)cc(OC)c1OC, the Potency is reported as 0.627 µM (active). For CCOc1ccc(N/C=C/C(=O)c2cc(OC)c(OC)c(OC)c2)cc1, the max response was -29.8%. Cc1c(N/N=C(\C#N)C(=O)c2ccc(Cl)cc2)c(=O)n(-c2ccccc2)n1C was tested, and the max response was -12.8%. CC1Sc2ccc(C(=O)NCc3ccccn3)cc2NC1=O (stereo unspecified) was tested, and the max response was -4.69%. CCN(CC)c1ccc2cc(-c3nc(-c4ccccc4)no3)c(=O)oc2c1 was tested, and the Potency was 3.66 µM (active). In the case of Cc1ccc2c(/C=C/c3ccc(N(C)C)cc3)ccnc2c1, the Potency is reported as 18.4 µM (active). CSc1nsc(/C=C/Nc2ccc(C)cc2)c1C#N was tested, and the Potency was 15.8 µM (active). In the case of COC(=O)c1c(-c2cccnc2)csc1NC(=O)c1ccc2c(c1)OCO2, the max response is reported as -11.9%. For Cc1cccn2c(=O)c3cc(C#N)c(=NC(=O)c4cccs4)n(CCCOC(C)C)c3nc12, the max response was -23.5%. Work on O=C(CC1CC2CCC1C2)Nc1nc(-c2ccccn2)cs1 (stereo unspecified) yielded a max response of 0.305%. COc1cc(/C=C(/C#N)c2nc3ccccc3[nH]2)ccc1OCC(=O)Nc1ccccc1C(C)C was tested, and the Potency was 16.4 µM (active). O=C(Nc1cc(Cl)cc2c1-c1ccc(Cl)cc1C2O)C(Cl)Cl (stereo unspecified) gave a max response of -15.3%. COC(=O)C1=COC(C)C2CN3CCc4c([nH]c5cc(OC)c(OC)cc45)C3CC12 (stereo unspecified) showed a max response of -8.29%. Cc1cc([N+](=O)[O-])ccc1-c1ccc(/C=N/NC(=O)c2ccc(Br)o2)o1 was tested, and the Potency was 18.4 µM (active). In the case of CC(C)n1cc(/C=C/c2cc[n+](C)cc2)c2ccccc21, the Potency is reported as 1.4 µM (active). With CCCN1C(=O)S/C(=C\c2ccc(N3CCOCC3)o2)C1=O the Potency was 2.8 µM (active). Cc1ccc(F)c(S(=O)(=O)NC(=O)C2(C)CCN2C(=O)Cc2ccc(Cl)cc2Cl)c1 (stereo unspecified) gave a max response of 0.983%. CS(=O)(=O)Nc1cccc(C2=NN(S(C)(=O)=O)C(c3ccc4c(c3)OCO4)C2)c1 (stereo unspecified) was tested, and the max response was -28.5%. In the case of CC[n+]1c(/C=C/Nc2ccccc2)oc2ccc(OC)cc21, the Potency is reported as 20.6 µM (active). Cc1ccccc1NCC(=O)N=Nc1c(O)[nH]c2ccc([N+](=O)[O-])cc12 gave a max response of -1.42%.
Note: nearly all actives have a fitted effect of over 70% in size.
Potency is the fitted concentration of half-maximal effect.
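Throughout, for max response: % of control where 0% means no effect; active compounds raise eYFP fluorescence by blocking Vif-driven A3F loss.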
